Measurements reported in the supplement of paper PMC3414501.
Counter-ions that a name gives are not always drawn.

The compounds below were run on S. cerevisiae AD1-9 (efflux-pump deficient), vegetative growth in YPD (assay: growth sensitivity score (doubling time z-score vs DMSO controls); higher = slower growth, strongly negative scores also mark growth inhibition (complete suppression), active = hit call of the paper).
Procedure, shortened: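 Yeast (Saccharomyces cerevisiae BY4741 and AD1-9) was grown in rich medium in microtiter plates from a starting OD600 of 0.065, with optical density read every 15 min over 24 hours. The growth sensitivity score was the difference between compound and solvent-only means, divided by the solvent-only standard deviation. Every experiment had eight solvent-only wells.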

Compound | growth sensitivity score
NC1CCN(c2nc3c(cc2F)c(=O)c(C(=O)O)cn3-c2ccc(F)cc2F)C1 (stereo not given) [Tosufloxacin tosylate] (stock concentration (mM, diluted 1:100): 7) | 1.02 (inactive)
C[C@@H]1C[C@H]2[C@@H]3CCC4=CC(=O)C=C[C@]4(C)[C@@]3(F)[C@@H](O)C[C@]2(C)[C@H]1C(=O)CO [Desoximetasone] (stock concentration (mM, diluted 1:100): 10) | 2.17 (active)
C/C=C1\[C@H]2C=C(C)C[C@]1(N)c1ccc(=O)[nH]c1C2 [Huperzine a] (stock concentration (mM, diluted 1:100): 10) | 1.24 (inactive)
C=CC1=C(C(=O)O)N2C(=O)[C@@H](NC(=O)/C(=N\OCC(=O)O)c3csc(N)n3)[C@H]2SC1 [Cefixime trihydrate] (stock concentration (mM, diluted 1:100): 10) | -1.39 (inactive)
Cc1occc(=O)c1O [Maltol] (stock concentration (mM, diluted 1:100): 10) | -1.16 (inactive)
C=CC[C@@H]1/C=C(\C)C[C@H](C)C[C@H](OC)[C@H]2O[C@@](O)(C(=O)C(=O)N3CCCC[C@H]3C(=O)O[C@H](/C(C)=C/[C@@H]3CC[C@@H](O)[C@H](OC)C3)[C@H](C)[C@@H](O)CC1=O)[C@H](C)C[C@@H]2OC [Tacrolimus] (stock concentration (mM, diluted 1:100): 10) | 20.9 (active)
COc1ccc(/C=C/C(=O)Nc2ccccc2C(=O)O)cc1OC [Tranilast] (stock concentration (mM, diluted 1:100): 10) | -1.78 (inactive)
CC[C@H]1OC(=O)[C@H](C)[C@@H](O[C@H]2C[C@@](C)(OC)[C@@H](O)[C@H](C)O2)[C@H](C)[C@@H](O[C@@H]2O[C@H](C)C[C@H](N(C)C)[C@H]2O)[C@](C)(OC)C[C@@H](C)C(=O)[C@H](C)[C@@H](O)[C@]1(C)O [Clarithromycin] (stock concentration (mM, diluted 1:100): 10) | -1.97 (inactive)
COc1cc(C(=O)NC2CCCNC2)cc(OC)c1OC (stereo not given) [Troxipide] (stock concentration (mM, diluted 1:100): 10.1) | -0.49 (inactive)
Oc1ccc(/C=C/c2cc(O)cc(O)c2)cc1 [Resveratrol] (stock concentration (mM, diluted 1:100): 10) | -0.99 (inactive)
CC(Oc1c(Cl)cccc1Cl)C1=NCCN1 (stereo not given) [Lofexidine hydrochloride] (stock concentration (mM, diluted 1:100): 10) | -0.79 (inactive)
CN1C(=O)CC[C@H]1c1cccnc1 [Cotinine] (stock concentration (mM, diluted 1:100): 10) | 1.38 (inactive)
CN1C(C(=O)Nc2ccccn2)=C(O)c2ccccc2S1(=O)=O [Piroxicam] (stock concentration (mM, diluted 1:100): 10) | 0.98 (inactive)
O=c1[nH]cnc2c1ncn2[C@H]1CC[C@@H](CO)O1 [Didanosine] (stock concentration (mM, diluted 1:100): 10.1) | -1.72 (inactive)
CC(C)(C)NCC(O)c1ccc(O)c(CO)c1 (stereo not given) [Salbutamol sulfate] (stock concentration (mM, diluted 1:100): 9.7) | -1.51 (inactive)
Cc1cc2c(s1)Nc1ccccc1N=C2N1CCN(C)CC1 [Olanzapine] (stock concentration (mM, diluted 1:100): 9.9) | -0.74 (inactive)
Nc1ccn([C@H]2CC[C@@H](CO)O2)c(=O)n1 [Zalcitabine] (stock concentration (mM, diluted 1:100): 10) | -0.86 (inactive)
CN(C)CCCC1(c2ccc(F)cc2)OCc2cc(C#N)ccc21 (stereo not given) [Citalopram hydrobromide] (stock concentration (mM, diluted 1:100): 7.9) | 0.63 (inactive)
Fc1ccc([C@@H]2CCNC[C@H]2COc2ccc3c(c2)OCO3)cc1 [Paroxetine] (stock concentration (mM, diluted 1:100): 8.8) | 118 (active)
CCCCN1CCCC1CNC(=O)c1cc(C#N)c2ccccc2c1OC (stereo not given) [Nafadotride] (stock concentration (mM, diluted 1:100): 10) | -2.8
